Test results from PubChem BioAssay AID777 (Sanford-Burnham Center for Chemical Genomics, 2007).
Screen size: about 96,000 compounds; about 19,000 (20%) were called active. These entries were drawn from the full list. Unmarked numbers belong to inactive results.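 The calls were made as follows: active = blocking of liver enzyme CYP2C9 beyond about 50% at 5 µM (limit read from the data); inactive = the rest.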

What follows are compounds tested against Cytochrome P450 2C9 (Homo sapiens) (UniProt P11712) (assay: blockers of cytochrome P450 2C9 activity – biochemical, luminescence, ADME assay, primary screen (AID 777)). Details: CYP2C9 Supersomes, luciferin-H conversion, at 5 µM, stronger effect = higher value.
Sequence of Cytochrome P450 2C9 (Homo sapiens) (P11712 whole entry, looked up): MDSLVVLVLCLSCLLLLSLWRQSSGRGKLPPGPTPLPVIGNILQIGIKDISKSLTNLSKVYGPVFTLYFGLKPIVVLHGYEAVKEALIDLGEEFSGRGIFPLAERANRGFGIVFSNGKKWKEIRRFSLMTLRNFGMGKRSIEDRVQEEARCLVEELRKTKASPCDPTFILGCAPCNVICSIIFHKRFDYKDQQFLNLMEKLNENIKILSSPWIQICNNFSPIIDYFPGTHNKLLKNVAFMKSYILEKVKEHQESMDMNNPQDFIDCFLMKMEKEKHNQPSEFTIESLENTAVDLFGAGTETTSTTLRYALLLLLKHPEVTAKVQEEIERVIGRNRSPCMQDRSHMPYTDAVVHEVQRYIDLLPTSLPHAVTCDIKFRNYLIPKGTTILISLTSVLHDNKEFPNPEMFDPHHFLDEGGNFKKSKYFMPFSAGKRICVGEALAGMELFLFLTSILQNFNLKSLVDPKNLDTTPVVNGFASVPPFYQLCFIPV
`Cc1nc2ccccn2c1P(=S)(N1CCCCC1)N1CCCCC1` gave an inhibition of 11.7%.
In the case of `COc1ccc(C2NCc3ccc4c(c3-n3cccc32)OCO4)cc1OC` (stereo not drawn), the inhibition is reported as 10.3%.
`CC(=O)N1CN2CN(C(C)=O)CC(C(=O)c3ccc(Br)cc3)(C2)C1` gave an inhibition of -14.6%.
`CCOC(=O)CC1=C(C(=O)OCC)C2(C(=O)N1)C(C(=O)OC)=C(N)Oc1ccccc12` (stereo not drawn) showed an inhibition of 20.6%.
With `N[C@@H](Cc1c[nH]c2ccccc12)c1nnc(SCc2c(F)cccc2Cl)o1` the inhibition was 70.3% (active).
`CCOc1ccc(C2SCC(=O)Nc3c2c(C)nn3C2CCOC(C)(C)C2)cc1` (stereo not drawn) showed an inhibition of 7.4%.
`O=C(CCN1CCCCC1)NCC(=O)Nc1ccc(Br)cc1C(=O)c1ccccc1` was tested, and the inhibition was -14.9%.
With `O=C(c1cc2nc(-c3ccccc3)cc(-c3ccccc3)n2n1)N1CCC2(CC1)OCCO2` the inhibition was 94.6% (active).
`C[N+]12CN3CN(CN(C3)C1)C2` gave an inhibition of 0.8%.
`N#Cc1ccc(Cn2cc(C(=O)c3ccco3)c3ccccc32)cc1` was tested, and the inhibition was 77.3% (active).
For `NC(=O)Nc1cccc(C(F)(F)F)c1`, the inhibition was -12.3%.
`COc1ccc(CCn2c(O)c(C=NCCCn3ccnc3)c(=O)[nH]c2=O)cc1OC` was tested, and the inhibition was 61.3% (active).
`COc1ccccc1CN1CCN(C(=O)Cc2ccccc2)CC1` gave an inhibition of 31.5%.
In the case of `Cc1cccc(N2C(=O)NC(=O)/C(=C\c3cnn(-c4ccccc4)c3)C2=O)c1`, the inhibition is reported as -9.5%.
`Cc1nc2nc(C)c(CCC(=O)N3CCC4(CC3)OCCO4)c(C)n2n1` gave an inhibition of 3.8%.
Work on `COC(=O)N(c1ccc(OC)cc1)P1(=S)OCCC(C)O1` (stereo not drawn) yielded an inhibition of 12.9%.
Compound `CC[N+](CC)(CC)CCCCCCCCCC[N+](CC)(CC)CC` has an inhibition of -4.4%.
In the case of `Cc1cccc(-n2c(C)nc3cc(C(=O)N4CCC5(CC4)OCCO5)ccc32)c1`, the inhibition is reported as 13.7%.
Compound `Cc1ccc(P(=S)(c2ccc(C)o2)N2CCOCC2)o1` has an inhibition of 11%.
Compound `Cc1ccc(N(C)C(=O)Oc2cccc3ccc(C)nc23)cc1` has an inhibition of 36.4%.
`CSC1=NP(=S)(SC)N(C)c2nc3n(c21)CCC3` (stereo not drawn) gave an inhibition of 9.2%.
For `CCN(CC)C(=O)c1ccc(NC(=O)c2cc(-n3cnnc3)ccc2Cl)cc1`, the inhibition was 32.9%.
Work on `CCN(CC)CCOC(=O)c1cc2cc(COC)ccc2o1` yielded an inhibition of -1.3%.
Work on `Cc1ccc2c(c1)C1CN(C)CCC1N2C(=O)Cn1nnc(-c2ccccc2F)n1` (stereo not drawn) yielded an inhibition of 4.5%.
Compound `CCOC(=O)C1=C(C)OC(N)=C(C(=O)OC)C12C(=O)Nc1ccc(Br)cc12` (stereo not drawn) has an inhibition of 22%.
Compound `O=c1c2ccccc2nc(-c2ccc(Cl)cc2Cl)n1-c1ccncc1` has an inhibition of 17.2%.
`CCC(=O)CC(c1ccc([N+](=O)[O-])cc1)c1c(O)c2ccccc2oc1=O` (stereo not drawn) was tested, and the inhibition was 75.8% (active).
`CC(=O)Nc1ccccc1C(=O)OCC(=O)c1cccc2ccccc12` was tested, and the inhibition was 80.7% (active).
`CCN(CC)P(=O)(Oc1cccc(C)c1)N(CC)CC` gave an inhibition of 46.2%.
Work on `CCN1c2nc3c(C)cccn3c(=O)c2CC2(C(=O)N(C)C(=O)N(C)C2=O)C1C` (stereo not drawn) yielded an inhibition of -8.4%.
`C=Cn1ccnc1P(=S)(c1cc(N(CC)CC)ns1)c1nccn1C=C` showed an inhibition of 12.6%.
In the case of `CC(=O)c1c(O)n(C2CCCCCC2)c(=O)[nH]c1=O`, the inhibition is reported as 82.9% (active).
In the case of `COc1ccccc1N1CCN(C(CNC(=O)Oc2ccccc2)c2cccnc2)CC1` (stereo not drawn), the inhibition is reported as 44.1%.
In the case of `COC(=O)C(O)(c1ccc(NC(=O)c2ccco2)c(OC)c1)C(F)(F)F` (stereo not drawn), the inhibition is reported as 75.9% (active).
With `CCC(=NCCc1ccccc1)c1c(O)n(C2CCCCC2)c(=O)[nH]c1=O` the inhibition was 68.4% (active).
Compound `CC(=NCC1CCCO1)c1c(O)n(-c2ccccc2)c(=O)[nH]c1=O` (stereo not drawn) has an inhibition of 27.9%.
Work on `CN1C2C=C(N(C(=O)c3ccc(Cl)cc3)c3ccccc3)CC1CC2` (stereo not drawn) yielded an inhibition of 6.8%.
In the case of `CC(=O)N(C1=NCCCS1)c1ccccc1F`, the inhibition is reported as 18.1%.
In the case of `CCOC(=O)C1SC2(C(F)(F)C(F)F)CC1(O)c1c(c(OC)c3occc3c1OC)O2` (stereo not drawn), the inhibition is reported as 87% (active).
`CCC(=NCCCO)c1c(O)n(-c2ccc(OC)cc2)c(=O)[nH]c1=O` showed an inhibition of -2.8%.
In the case of `COc1ccc(-c2nc(CS(=O)CC(=O)N3CCC4(CC3)OCCO4)c(C)o2)cc1` (stereo not drawn), the inhibition is reported as 14.5%.
`CCCCCn1c(=O)c(C(=O)Nc2c(C)n(C)n(-c3ccccc3)c2=O)c(O)c2ccccc21` showed an inhibition of 25.9%.
`CN1CCN(C(=O)COc2ccc(C(C)(C)C)cc2Br)CC1` was tested, and the inhibition was -18%.
Work on `CCc1cccc2c(C#N)cn(CC(=O)N3CCOCC3)c12` yielded an inhibition of 37.3%.
`C=CCN1C(=O)C2(C(C(=O)OCC)=C(N)Oc3c2c(=O)oc2ccccc32)c2ccccc21` (stereo not drawn) was tested, and the inhibition was 88.5% (active).
In the case of `CNP1(NC)=Nc2nn(-c3ccccc3)c(N)c2C(c2ccccc2)=N1`, the inhibition is reported as -4%.
With `CCOC(=O)C(O)(c1ccc(NC(=O)c2ccco2)c(OC)c1)C(F)(F)F` (stereo not drawn) the inhibition was 71.4% (active).
In the case of `CC1=C(C(=O)Nc2ccccc2)SCCO1`, the inhibition is reported as -1.2%.
Work on `Cn1c(O)c(C=Nc2ccc3c(c2)CCC3)c(=O)n(C)c1=O` yielded an inhibition of 11.5%.
In the case of `Nc1ccc(C(=O)N/N=C2/CN3CCC2CC3)cc1`, the inhibition is reported as 8%.
`CCN1CCN(C(=O)Cc2coc3cc(C)cc(C)c23)CC1` gave an inhibition of -3.2%.
`CC(=C1C(=O)c2ccccc2C1=O)N1CCN(CCN=Cc2c(O)n(C)c(=O)n(C)c2=O)CC1` gave an inhibition of 43.2%.
`CCC/C(=N\O)c1c[nH]c2ccccc12` was tested, and the inhibition was 10.1%.
`COC(=O)CN1C(=O)C2(C(C(=O)OC)=C(N)Oc3ccccc32)C2=C1CC(C)(C)CC2=O` (stereo not drawn) was tested, and the inhibition was 38.6%.
Compound `COc1ccc(CCn2c(O)c(C=NC3CC3)c(=O)[nH]c2=O)cc1OC` has an inhibition of 16.5%.
`COc1ccccc1N=C1SCCCN1C` gave an inhibition of -3.6%.
Compound `Fc1ccc(N2CCN(Cc3ccc4c(c3)OCO4)CC2)cc1` has an inhibition of 14.2%.
In the case of `c1ccc2sc(C3CCCNC3)nc2c1` (stereo not drawn), the inhibition is reported as -23%.
In the case of `COC(=O)C(c1ccccc1)N1CCCCCC1` (stereo not drawn), the inhibition is reported as 5.8%.
For `CN1CCC(N(C)Cc2cccnc2)CC1`, the inhibition was -6.3%.
Compound `c1cncc(CNC2=NCCC2)c1` has an inhibition of -10.2%.
`CN(C)C(=O)NC(O)C(Cl)(Cl)Cl` (stereo not drawn) was tested, and the inhibition was 74.8% (active).
Work on `Cc1cc(OCc2cc(C(=O)O)oc2C)c2c3c(c(=O)oc2c1)CCCC3` yielded an inhibition of 22.2%.
